Measurements taken from PubChem BioAssay (NCI).
About 83,000 compounds went through this panel and 20% of them were active in at least one assay; those are over-represented in the sample as a whole.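 How to read the values: 0–100, growth inhibition (40 = 60% inhibited); 0, no net growth; -100 to 0, cell death (-40 = 40% of starting cells died; -100 = all dead).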 Activity calls are given as the source filed them.

Tested on: NCI-H226 lung
Experiment: NCI-60 one-dose screen, 48 h (100 = growth as untreated, 0 = no growth, -100 = all killed)
Conditions: 10 µM unless noted
Description: Growth inhibition of the NCI-H226 human Non-Small Cell Lung tumor cell line is measured as a screen for anti-cancer activity. Cells are grown in 96 well plates and exposed to the test compound for 48 hours. Compounds are tested at a single concentration, which is 10^-5 M for most compounds. The reported endpoint is percent growth (GI% or GIPRCNT), where numbers from 0 - 100% represent growth inhibition, and numbers from -100% - 0 represent cell death. For example, a value of 40 represents 60% growth inhibition. A value of 0 means no net growth occurred over the course of the experiment. A value of -40 indicates 40% of cells at the beginning of the experiment died by the end of the experiment. A value of -100 means all cells are dead at the end of the experiment.
NCI-60 Human Tumor Cell Lines Screen was performed using the standard one-dose NCI protocol, which is described in more detail at https://dtp.cancer.gov/discovery_development/nci-60/default.htm.
Compounds with GIPRCNT values below 10 were considered active. Activity score was based on GIPRCNT using the following formula: […]
Score is 0 for GIPRCNT values of 100 or above, 50 for GIPRCNT values of 0, and 100 for GIPRCNT values of -100.

Compound	growth
CN(C)c1ccc(-c2c(NC(C)(C)C)nc3c(OCCc4ccccc4)cccn23)cc1	10.6% (inactive)
N#Cc1ccc(/C=N/NC(=O)c2[nH]c3ccc(Br)cc3c2-c2ccccc2)s1	46.9% (inactive)
CN1C(=S)N(C)C2C1NN=C1SC(c3ccccc3)=CC(=O)N12 (stereo not given)	83.6% (inactive)
Fc1ccc(-c2nc(C(Cl)Cl)nc3cc(-c4ccccc4)nn23)cc1	74.7% (inactive)
COC(=O)C1CN(S(=O)(=O)/N=C2\NC(=O)NC2=C(Cl)Cl)C1	106% (inactive)
CC(=NNc1ncnc2ccccc12)c1ccc(S(C)(=O)=O)cc1	96.8% (inactive)
NS(=O)(=O)c1ccc(Nc2nc(Nc3ccccc3)nc(-n3nc(-c4ccccc4)cc3-c3ccccc3)n2)cc1	40.7% (inactive)
C[C@@H](Nc1c(C#N)cnc2ccc(-c3cnc(N)nc3)cc12)c1ccccc1	18.8% (inactive)
COc1ccc(C(=O)/C=C/c2ccc(OCc3ccc(C)cc3)c(OC)c2)cc1OC	59.2% (inactive)
Cc1cccc2sc(/N=C(\N)C(Br)Br)nc12	42.8% (inactive)
O=C(CSc1nccc(=O)[nH]1)Nc1ccc(-c2nc3ccccc3[nH]2)cc1	105% (inactive)
COC(=O)C1CCCN(S(=O)(=O)/N=C2\NC(=O)NC2=C(Cl)Cl)C1 (stereo not given)	105% (inactive)
C=C1CC[C@H]2[C@@](C)(CCC3OC(c4ccc(OCc5cn(C6CC(OC(C)=O)C(OC(C)=O)C(COC(C)=O)O6)nn5)cc4)OC[C@]32C)[C@@H]1/C=C/C1=CCOC1=O (stereo not given in full)	74.5% (inactive)
C#Cc1nc(C2=C(C)C(O)CC2)cs1 (stereo not given)	110% (inactive)
COc1cc(OC)c(S(=O)(=O)NNC(=O)c2ccncc2)cc1C(=O)/C=C/c1ccc(C)cc1	89.5% (inactive)
Nc1cc(-c2c[nH]c3ccc(F)cc23)nc2cc(-c3c[nH]c4ccc(F)cc34)nn12	97.4% (inactive)
CS(=O)(=O)c1ccc(-c2nc3ccccn3c2C=Nc2ccc(Cl)cc2)cc1	102% (inactive)
OC1CCN(CCCOc2c3ccccc3nc3c2oc2ccc(Cl)cc23)CC1	11.1% (inactive)
Clc1ccc2c(NCCCN3CCOCC3)c3oc4ccc(Cl)cc4c3nc2c1	38.4% (inactive)
O=C(N/N=C/c1cccs1)c1[nH]c2ccc(Br)cc2c1-c1ccccc1	50.9% (inactive)

Compound	growth
N#Cc1c(-c2ccc(Cl)cc2)nc(SCc2ccc([N+](=O)[O-])cc2)nc1N1CCNCC1	85.2% (inactive)
COc1ccc(-c2nn3c(-c4ccccc4F)nnc3s2)cc1	89.4% (inactive)
CC(O)C(NC(=O)C1CCCN1C(=O)CNC(=O)C1CC(=O)NCC(=O)NC(Cc2c[nH]c3ccccc23)C(=O)NC(Cc2ccc(O)cc2)C(=O)NCC(=O)NC(CO)C(=O)NC(CCC(N)=O)C(=O)NC(Cc2c[nH]c3ccccc23)C(=O)N1)C(=O)NCC(=O)NC(CCC(N)=O)C(=O)NC(CCCNC(=N)N)C(=O)NC(CC(=O)O)C(=O)O (stereo not given)	107% (inactive)
COc1ccc(-c2nc3ccc(-c4nnc(SCC(=O)Nc5ccc(C(=O)/C=C/c6ccccc6)cc5)o4)cc3[nH]2)cc1OC	98.2% (inactive)
C=CCn1c(SCC(=O)c2ccccc2)nnc1-c1c[nH]c2ccccc12	87.8% (inactive)
O=C(CCN1C(=O)/C(=C/c2ccccc2)SC1=S)N1CCOCC1	104% (inactive)
COC(=O)C(C)NS(=O)(=O)/N=C1\NC(=O)NC1=C(Cl)Cl (stereo not given)	106% (inactive)
Nc1ncc(-c2ccc3ncnc(N4CCc5cc(F)c(Cl)cc54)c3c2)cc1CO	18.9% (inactive)
Cc1ccc(CNS(=O)(=O)/N=C2\NC(=O)NC2=C(Cl)Cl)cc1	79.1% (inactive)
Cc1ccc(-c2nc(C(Cl)Cl)nc3cc(-c4ccccc4)nn23)cc1	76.4% (inactive)
NS(=O)(=O)c1cccc(Nc2nc(SCC(=O)c3ccc(Cl)cc3)nc3ccccc23)c1	42.5% (inactive)
Cc1cccc(/C=C/c2nn3c(-c4ccco4)nnc3s2)c1	96.5% (inactive)
O=C(Oc1ccc2ccc(=O)oc2c1)c1ccc(Cl)cc1	104% (inactive)
O=C(N/N=C/c1ccc(Cl)s1)c1[nH]c2ccc(Br)cc2c1-c1ccccc1	55.9% (inactive)
COc1cc(OC)c(C2C(Cl)C(=O)N2Nc2ncnc3ccccc23)cc1OC (stereo not given)	90.3% (inactive)
COc1cccc(OC)c1-c1nnn(C)c1C(=S)N1CCN(c2ccc([N+](=O)[O-])cc2Cl)CC1	88.6% (inactive)
COc1cccc(NC2=CC(=O)C(C)=C(C)C2=O)c1	97% (inactive)
CN(C)c1ccc(/C=c2\sc3nc4ccccc4n3c2=O)cc1	105% (inactive)
OC1CCc2c(-c3ccc4ncnc(N5CCc6cc(F)c(Cl)cc65)c4c3)cncc21 (stereo not given)	56.7% (inactive)
N#Cc1nc(-c2ccccc2)oc1S(=O)(=O)N1CCCCC1	105% (inactive)
